Data reported in the supplement of paper PMC3334620.
In all, about 33,000 sequences were measured (“E-score (-0.5 to 0.5)”: median about -0.041, highest 2% from about 0.37 on). Only a selection was taken, and the highest values are over-represented in it overall.

These sequences were tested against T1, Ecm22 (UniProt Q05958) (assay: PBM E-score (8-mer binding enrichment) (E-score (-0.5 to 0.5)); higher = stronger / more preferred TF binding). Settings: protein concentration: 200 nM; construct: GST-full length.
T1 sequence: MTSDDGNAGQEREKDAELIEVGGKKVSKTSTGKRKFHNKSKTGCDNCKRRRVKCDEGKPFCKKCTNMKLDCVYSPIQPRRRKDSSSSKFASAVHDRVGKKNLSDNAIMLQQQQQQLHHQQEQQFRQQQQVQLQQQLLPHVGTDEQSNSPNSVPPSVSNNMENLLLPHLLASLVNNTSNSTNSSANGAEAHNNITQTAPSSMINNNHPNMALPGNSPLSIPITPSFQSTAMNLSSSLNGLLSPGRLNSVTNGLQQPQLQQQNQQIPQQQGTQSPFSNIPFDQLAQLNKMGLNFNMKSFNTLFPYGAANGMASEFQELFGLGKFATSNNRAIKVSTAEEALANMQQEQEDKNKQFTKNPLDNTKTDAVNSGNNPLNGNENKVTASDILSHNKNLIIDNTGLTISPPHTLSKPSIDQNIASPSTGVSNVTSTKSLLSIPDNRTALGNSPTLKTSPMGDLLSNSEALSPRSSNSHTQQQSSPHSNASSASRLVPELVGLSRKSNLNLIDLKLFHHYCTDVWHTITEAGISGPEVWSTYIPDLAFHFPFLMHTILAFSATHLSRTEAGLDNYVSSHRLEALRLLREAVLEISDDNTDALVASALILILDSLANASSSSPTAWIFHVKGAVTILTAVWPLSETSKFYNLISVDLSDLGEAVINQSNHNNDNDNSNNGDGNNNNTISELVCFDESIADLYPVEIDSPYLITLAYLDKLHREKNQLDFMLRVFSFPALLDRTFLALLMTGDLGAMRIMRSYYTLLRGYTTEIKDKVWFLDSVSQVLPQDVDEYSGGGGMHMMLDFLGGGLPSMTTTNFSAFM
Procedure, shortened: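 Universal all-10-mer Agilent arrays, fresh or stripped once, were converted to double-stranded form by primer extension. GST-tagged yeast transcription factors from PURExpress in vitro transcription/translation, full-length or DNA-binding domain only, were applied at about 100-200 nM and detected with fluorescent anti-GST. After masliner normalisation, the Universal PBM Analysis Suite scored each ungapped eight-base word together with its reverse complement by E-score.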

Sequence	PBM E-score
AACGACAA	0.41
AGGACCCT	-0.235
ATTTTACG	0.392
GCGAGTTA	0.191
GATTTGAC	0.202
AACGACCT	0.385
CCCTCAAA	-0.157
AACCGAAT	0.284
AGGCTTGC	-0.219
AAAGAAGT	-0.0866
TAGTCCAA	-0.157
GCCTTTAA	-0.198
GCCGTTAA	0.24
AAGCCGTC	-0.0956
GGCGTTCA	0.00425
ATACGAAT	0.45
GACTTTTA	-0.222
CGTTGAGC	0.0667
AAATACGC	0.194
AACTTGGT	0.0861
CAAGGGAG	0.062
GGATACCA	-0.0853
AACGAATT	0.36
CCTCGTAG	0.41
GTTAGGGA	0.0493

Sequence	PBM E-score
AAGTTCGT	0.319
CCACGAAC	0.201
ACGGTTAC	0.255
AGGATTAC	-0.0965
AATCTTTA	-0.0885
GGCGTTAA	-0.0419
CTTCGTCC	-0.243
TCATACCA	-0.0984
AACGTCGT	0.37
CCACGACC	0.00845
CCTACGAG	0.339
AATACGAC	0.429
AGGAGGCG	-0.229
CCGAGCCC	0.0573
TCTCGTAA	0.438
GGTACGTA	0.319
CGTTAAGA	0.222
ATGACGGG	-0.125
CGGACTGC	-0.0684
GTCTGGTA	0.00642
AGATACTG	-0.0213
TAGTCTAA	-0.04
ACGACAGG	0.339
TCGCTTAA	0.394
GCTAACGA	0.281

Sequence	PBM E-score
CGTAACGA	0.338
GACGAACC	0.0132
CACGATAA	0.00212
AAACGCAT	0.0604
ACCCTACG	-0.142
ATTCCGTA	0.284
AACGATAC	0.389
ACACGGGA	0.0892
AGGGAACC	0.00984
GGTACCCA	-0.145
ACCCGTCT	-0.0476
GCCTCGGA	0.175
CGTTTAAC	0.465
ACAACCGA	0.26
CTCTCCGC	-0.147
ATAAACGA	0.484
ACTATACG	0.463
ATCGTAAT	0.263
CACGAGGG	0.189
AGGTGAAC	0.0634
AAGTATAC	0.255
CAGTACAA	-0.0343
TCTTACCA	0.061
ACGACGCG	0.407
TACGACGA	0.469

Sequence	PBM E-score
GTTTACGA	0.46
AGTACGTG	0.142
ACCGTGCG	0.161
CCAGCGAC	-0.231
CAGGGGAA	-0.0465
AACGATAT	0.408
ATTATACC	0.104
ACTCGTCT	0.172
ACTATACT	0.144
GCCCGTCC	-0.279
GGTCGTTA	0.339
AACGGGCT	0.16
AAAATACA	-0.0245
AGTACAAG	0.0646
GCCGGTAC	0.129
TCAGTCGA	0.0318
CGCGGCTA	0.0813
ATGACTTG	-0.136
CACGAATA	0.117
ATTCGTCC	0.0925
ATAGTGAT	0.176
CAGTCGTC	-0.109
GCCCGTAA	0.221
AGAACGAC	0.425
CTACGACA	0.347

Sequence	PBM E-score
CCTTTTCC	0.055
ATGTTACA	-0.0708
ACGGAGCC	-0.084
GACACTCC	-0.0444
CGGGAACA	0.165
GCCACAAC	-0.055
CTTCTAAA	-0.0244
GATCGTAA	0.387
ACTTACGC	-0.137
CTGAACGA	0.456
ATACGGTA	0.383
CAGGAGAC	0.0295
ACGACTCA	0.238
ATCAAGGG	-0.149
CAGGGCAG	-0.104
ACGGATAA	0.159
AGCCGTAT	0.315
ACGTTCAA	0.188
GACGAGCC	0.0624
CCAAGCCC	-0.117
CTTCGTTA	0.303
ACGCCCAC	-0.181
AGGCCCAT	-0.148
ACGCTCAA	0.0449
CCATACGC	0.218

Sequence	PBM E-score
ACGTAGTC	-0.158
CTGAACGC	0.023
CATACAAG	-0.122
AGCAAGTG	-0.181
AGCGTACG	0.351
GCGAACTA	0.114
ATAAGCGA	0.332
AGAAGACA	0.011
AGTTTATA	0.15
TGGCACCA	-0.213
GGTAACAC	-0.135
CGCTCACC	0.112
CGTGGCGC	0.0496
TAATCGTA	0.418
ACGTTTAG	0.33
GAGTACAA	0.0511
GCTTACTA	-0.087
CGTTTATC	0.42
ACGTACAA	0.298
GCGTACCC	0.229
CCAAACGA	0.437
GTTCGTTA	0.356
CTAGACAG	-0.189
ATACGATG	0.472
GAATCGTA	0.38

Sequence	PBM E-score
AACGATGC	0.348
GGTTACCA	0.0711
GTATCGTA	0.421
TACGAAGA	0.444
CTTAACGA	0.432
AAACGACG	0.465
ATAGACAT	-0.0449
AACGGTTA	0.27
CACGTACA	0.216
CCGGTCAC	-0.0785
GCACGTGC	-0.0189
AAAGAGTT	-0.264
CCGAGGTA	0.176
GTCATAGA	-0.115
ACCGAGTA	0.286
GGGGACCA	-0.259
GTAAAGCA	0.0968
AGACGAAC	0.295
GAGCTTAA	0.0486
CATGCGGG	-0.05
AGTACATA	-0.0214
AGTACCAG	-0.14
CGTGCGTA	0.233
ACGAAATC	0.285
CCTATACC	-0.0658

Sequence	PBM E-score
CAATACGC	-0.0345
AGCACCAT	-0.122
TACATGGA	-0.119
CCGGCCGA	-0.113
AACGGCGT	0.242
AGGTATAA	0.211
ACATACGG	0.321
ACCCTCGC	0.194
AGTATATC	0.122
ACCGAGCG	0.292
AACATACG	0.373
CACGAGCG	0.201
ACGCTACA	-0.0355
AATACGTA	0.228
CGTCTCAC	0.0419
AACGACTA	0.372
GGTGTGAC	-0.177
AACGGCCT	0.225
AGTACCTC	-0.19
GCAGGGGC	-0.243
GACGACAC	-0.0609
AGTCCCAA	-0.193
AGTACCAA	-0.119
CTTACCTA	-0.117
GGTTCGTA	0.443

Sequence	PBM E-score
ATAAACGC	0.192
ACGAGGCA	0.401
GCCCGGCC	-0.229
CTACGATC	0.325
AACTGTTC	-0.177
CCCTCCAG	-0.206
ACGTCGTA	0.464
CCGCAACC	-0.176
ACTTACGA	0.393
CACGTAAA	0.106
CGTACCCA	0.406
GTTAGACA	-0.137
ACGAGCGC	0.327
ACGTAAAA	0.243
GGTTCGAA	0.182
GGGAACAA	0.143
AACGAGAT	0.438
AGGAGCTG	-0.288
TACGGACA	0.258
GTCTACCA	-0.215
ATACGGAG	0.385
GGGGCAGA	-0.0715
TGTAAACA	-0.0145
AACGACCG	0.407
CCATTCCA	-0.228

Sequence	PBM E-score
ATATCGTA	0.413
AATCGCCC	-0.0815
GGCACAAA	-0.134
ACGAGATG	0.365
ACGGAACC	0.218
AGGGTACA	-0.0565
CCGTACAA	0.4
ACGAGCGT	0.389
GGGTGGAA	-0.284
GCGTATAA	0.394
AACGTTCG	0.217
TGAACGAA	0.434
TACTCACA	-0.0537
CCCGAGCG	0.173
TACGAGAA	0.462
CCGCAATA	0.0155
CAGGCACG	-0.112
GAGTTGAA	0.04
ATACGGCG	0.406
CAAACGAC	0.442
ATGATGAC	-0.0358
CGGCGCAG	-0.0964
ACAAACGG	0.226
AATTCGTG	-0.036
CCGGTACG	0.448

Sequence	PBM E-score
AAACGAAA	0.449
CAAAAGTA	-0.0653
CTCACGAC	-0.0734
CACGAGAC	0.0819
GACGTACA	0.211
ACCGAGGT	0.225
CCCGTAGG	-0.158
ACCTACCG	-6e-05
AGTGCTGG	-0.152
CGAACGCG	0.198
AAGCTCGC	0.297
CCACGAGC	-0.0179
CTCAACCC	-0.14
ATCATACG	0.404
ATCGCTCC	0.185
ACTCGCTC	0.354
AACGAGCT	0.445
ATAATTAT	0.311
ACGTATAA	0.412
CGACGAGC	0.162
AGTATACC	0.0306
AGCCGGAT	-0.0402
CCGGAACC	-0.0325
ATCGTTGC	0.347
AGAATTGC	-0.0838

Sequence	PBM E-score
CTCAACAG	-0.193
GCGAGGAC	0.0393
CGATGGAA	0.0222
CGTACGCC	0.3
GTTACGGA	0.233
TCGCATAA	0.388
ACCTAGAG	-0.00033
GAACGAAC	0.453
CCACGATA	0.0166
TAGAACCA	0.00176
GCTCGCTA	0.31
ACGTACGC	0.239
CGTACGGA	0.373
ACCTTCGC	0.143
ATCGTACC	0.479
CTTTCCGC	-0.0543
ACGACGGC	0.37
GCACCGTA	0.371
AGTCGTGC	-0.0872
CCGTCGGA	0.0756
GATAGACC	0.0888
GACCTACA	-0.18
AGCGACGA	0.195
GTTCCGTA	0.389
TTAATAAA	0.169

Sequence	PBM E-score
TCGGATAA	0.372
AGTACGCC	-0.0213
GCTGTCTA	-0.0813
GCCGGCGA	-0.117
ATCTGCGG	-0.00985
TTACGCAA	0.115
GACGATGA	-0.0197
GTGTCGTA	0.445
ATTCTCAG	-0.308
ACGACAGC	0.319
GCGGTATA	-0.0371
CGTTTACA	0.405
AGACCACG	-0.221
AATCGTTA	0.269
CCACGATC	0.0737
ATCGTAAC	0.368
CGGGTCGC	0.187
TCTTCGAA	0.108
AGCTGCCA	-0.171
AGGTCTAT	0.0387
ATTACGAG	0.38
CTAACGAA	0.219
CCGAGGTC	0.11
ATATCGTC	0.0456
GTTCGTAA	0.427

Sequence	PBM E-score
CGTAAATC	0.349
ACGTCTTC	-0.126
TAACGAGA	0.369
ACCGGATG	0.0481
CGACGACC	0.154
CCTCGTGA	0.201
GATCAGGA	-0.069
GCTTCGTA	0.441
ATAGCTCC	-0.169
GATGAGGA	-0.0394
TCTGCTCA	-0.168
ATTTCTGA	-0.286
CGGGACGC	-0.0663
ATTAACGA	0.402
CGCTACGA	0.456
CGTCGTCA	0.0778
CAATTCGC	0.0698
ACAGATCT	-0.159
AACGAGGA	0.449
TGTACCAA	0.036
AGTACGCG	0.197
GAACGAAA	0.43
TAAACGAA	0.488
ATCGTTTC	0.365
